Growth data for 6 compounds are collected here from PubChem BioAssay (NCI).

“And” between values parts separate entries of the source, which are not always exact repeats. Identical values can stand only once. This is part of a sample that, as a whole, favours compounds with a hit. Of some 83,000 tested, about 20% had one in any assay.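 Method: cells in 96-well plates; compound added at one concentration; 48 h incubation; percent growth measured; values under 10 scored active.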 The source made the active and inactive calls.

Among the test systems are DU-145 prostate; K-562 leukemia; MALME-3M melanoma; MDA-MB-231 breast; RXF 393 renal; SF-268 CNS; SF-295 CNS; SF-539 CNS; UACC-257 melanoma; M14 melanoma; HCT-15 colon; HT29 colon; SNB-75 CNS; SNB-19 CNS; PC-3 prostate; SK-MEL-5 melanoma; UACC-62 melanoma; LOX IMVI melanoma; SK-MEL-28 melanoma; U251 CNS.
What all share (assay): NCI-60 one-dose screen, 48 h (100 = growth as untreated, 0 = no growth, -100 = all killed)
Conditions in all cases: 10 µM unless noted

Consider `Nc1ccc2c(O)cc(S(=O)(=O)O)cc2c1`, for which the growth was 114% (inactive) and 110% (inactive) with DU-145 prostate; 93% (inactive) and 96.7% (inactive) in the experiment on K-562 leukemia; 122% (inactive) and 111% (inactive) in the experiment with MALME-3M melanoma; 107% (inactive) and 106% (inactive) in the experiment with MDA-MB-231 breast; 110% (inactive) and 89.3% (inactive) in the experiment on RXF 393 renal; 118% (inactive) and 101% (inactive) in the experiment on SF-268 CNS. Also, the growth with SF-295 CNS was 99.5% (inactive); in the experiment on SF-539 CNS, 87.2% (inactive) and 96% (inactive); in the experiment on UACC-257 melanoma, 101% (inactive) and 94.3% (inactive); with M14 melanoma it was 98.7% (inactive); in the experiment on HCT-15 colon, 104% (inactive) and 105% (inactive); in the experiment with HT29 colon it was 102% (inactive) and 106% (inactive). In addition, the growth in the experiment on SNB-75 CNS is 99.7% (inactive); with SNB-19 CNS, 91.6% (inactive) and 104% (inactive); with PC-3 prostate, 85.5% (inactive); in the experiment with SK-MEL-5 melanoma, 96.6% (inactive) and 104% (inactive); in the experiment with UACC-62 melanoma, 93.7% (inactive) and 103% (inactive); with LOX IMVI melanoma, 92.8% (inactive). In addition, in the experiment with SK-MEL-28 melanoma, the growth was 101% (inactive) and 114% (inactive).
With `Cn1cnc([N+](=O)[O-])c1Sc1ncn[nH]1`, the growth was 108% (inactive) in the experiment on DU-145 prostate; 137% (inactive) in the experiment with K-562 leukemia; 91.6% (inactive) in the experiment with MALME-3M melanoma; 106% (inactive) in the experiment on MDA-MB-231 breast; 26.1% (inactive) in the experiment with RXF 393 renal; 106% (inactive) in the experiment on SF-268 CNS. In addition, the growth in the experiment with SF-295 CNS was 116% (inactive); in the experiment on SF-539 CNS it was 103% (inactive); in the experiment on UACC-257 melanoma, 4.36% (active); with M14 melanoma it was 95.9% (inactive); with HCT-15 colon it was 107% (inactive); in the experiment with HT29 colon, 104% (inactive). The growth in the experiment on SNB-75 CNS was 85.6% (inactive); with SNB-19 CNS, 111% (inactive); with U251 CNS, 108% (inactive); in the experiment on SK-MEL-5 melanoma, 104% (inactive); in the experiment with UACC-62 melanoma, 108% (inactive); in the experiment on LOX IMVI melanoma it was 93.1% (inactive). Also, in the experiment on SK-MEL-28 melanoma, the growth is 104% (inactive).
On to `CC(=O)OCC1OC(OC(C)=O)C(OC(C)=O)C(OC(C)=O)C1OC(C)=O` (stereo unspecified), for which the growth in the experiment on DU-145 prostate is 107% (inactive) and 102% (inactive); in the experiment on K-562 leukemia, 111% (inactive) and 95.9% (inactive); with MALME-3M melanoma, 99.8% (inactive); in the experiment on MDA-MB-231 breast, 124% (inactive) and 109% (inactive); in the experiment on RXF 393 renal, 102% (inactive) and 106% (inactive); in the experiment on SF-268 CNS it was 108% (inactive) and 99% (inactive). In addition, the growth in the experiment on SF-295 CNS was 98.2% (inactive); in the experiment with SF-539 CNS, 99.6% (inactive) and 103% (inactive); in the experiment on UACC-257 melanoma it was 95.4% (inactive) and 101% (inactive); with M14 melanoma, 99.6% (inactive) and 103% (inactive); in the experiment on HCT-15 colon, 98.2% (inactive) and 104% (inactive); with HT29 colon, 110% (inactive) and 115% (inactive). The growth was 67.1% (inactive) and 98.6% (inactive) in the experiment on SNB-75 CNS; 102% (inactive) and 106% (inactive) with SNB-19 CNS; 105% (inactive) and 104% (inactive) in the experiment with PC-3 prostate; 102% (inactive) and 100% (inactive) in the experiment with SK-MEL-5 melanoma; 109% (inactive) and 99.9% (inactive) in the experiment with UACC-62 melanoma; 96.9% (inactive) and 97.3% (inactive) in the experiment on LOX IMVI melanoma. Besides, the growth in the experiment on SK-MEL-28 melanoma is 103% (inactive) and 109% (inactive).
For `Cc1cc(-c2ccc(N=Nc3ccc4c(S(=O)(=O)O)cc(S(=O)(=O)O)c(N)c4c3O)c(C)c2)ccc1N=Nc1ccc2c(S(=O)(=O)O)cc(S(=O)(=O)O)c(N)c2c1O`, the growth in the experiment with DU-145 prostate was 105% (inactive); in the experiment with K-562 leukemia it was 90.8% (inactive); in the experiment on MALME-3M melanoma, 107% (inactive); in the experiment with MDA-MB-231 breast it was 110% (inactive); in the experiment on RXF 393 renal, 101% (inactive); in the experiment on SF-268 CNS it was 102% (inactive). The growth in the experiment on SF-295 CNS was 93.7% (inactive); with SF-539 CNS it was 90.8% (inactive); in the experiment on UACC-257 melanoma it was 105% (inactive); in the experiment on M14 melanoma it was 118% (inactive); in the experiment on HCT-15 colon it was 96.6% (inactive); in the experiment on HT29 colon, 83.6% (inactive). Besides, the growth with SNB-75 CNS is 112% (inactive); with SNB-19 CNS, 111% (inactive); in the experiment on U251 CNS, 97.6% (inactive); in the experiment with PC-3 prostate, 81.9% (inactive); in the experiment on SK-MEL-5 melanoma, 94.1% (inactive); in the experiment with UACC-62 melanoma, 77.3% (inactive). Besides, the results for the growth in the experiment with LOX IMVI melanoma and with SK-MEL-28 melanoma were 96.9% (inactive) and 120% (inactive), respectively.
As for `O=C1C=C(Nc2ccccc2)c2ccccc2C1=O`, the growth in the experiment on DU-145 prostate is 21.2% (inactive) and 97.3% (inactive); with K-562 leukemia, 54.7% (inactive) and 98.7% (inactive); in the experiment on MALME-3M melanoma, 70.1% (inactive) and 71% (inactive); in the experiment on MDA-MB-231 breast it was 69.1% (inactive) and 59.7% (inactive); in the experiment with RXF 393 renal, 96.7% (inactive); in the experiment on SF-268 CNS, 80.3% (inactive) and 92.8% (inactive). The growth in the experiment on SF-295 CNS is 61.1% (inactive) and 105% (inactive); with SF-539 CNS, 44.4% (inactive) and 105% (inactive); in the experiment on UACC-257 melanoma it was 88.7% (inactive) and 97.9% (inactive); with M14 melanoma, 47% (inactive) and 107% (inactive); in the experiment with HCT-15 colon, 14.4% (inactive) and 88.9% (inactive); in the experiment with HT29 colon, 103% (inactive) and 119% (inactive). Besides, the growth with SNB-75 CNS was 23.5% (inactive); in the experiment on SNB-19 CNS, 45.3% (inactive) and 95.2% (inactive); in the experiment with PC-3 prostate it was 53.8% (inactive) and 76.8% (inactive); in the experiment with SK-MEL-5 melanoma, 74.2% (inactive); in the experiment with UACC-62 melanoma, 4.24% (active) and 97.1% (inactive); with LOX IMVI melanoma it was 71.6% (inactive). For the same compound, the growth in the experiment on SK-MEL-28 melanoma is 105% (inactive) and 114% (inactive).
Regarding `CC1=C/C(O)CC(=O)Cc2nc(co2)C(=O)N2CCC=C2C(=O)OC(C(C)C)C(C)/C=C\C(=O)NC/C=C\1` (stereo unspecified), the growth with DU-145 prostate is 90.7% (inactive); in the experiment with K-562 leukemia, 48.4% (inactive); in the experiment with MALME-3M melanoma, 125% (inactive); in the experiment with MDA-MB-231 breast, 98.6% (inactive); in the experiment on RXF 393 renal, 93.6% (inactive); in the experiment with SF-268 CNS, 93.3% (inactive). Besides, the growth in the experiment with SF-295 CNS is 101% (inactive); in the experiment on SF-539 CNS it was 104% (inactive); in the experiment with UACC-257 melanoma it was 75.4% (inactive); with M14 melanoma, 15.4% (inactive); with HCT-15 colon it was 90.1% (inactive); in the experiment with HT29 colon, 76.7% (inactive). Also, the growth with SNB-75 CNS is 80.8% (inactive); with SNB-19 CNS it was 89.8% (inactive); in the experiment on U251 CNS, 92.9% (inactive); in the experiment with PC-3 prostate, 71.5% (inactive); in the experiment with SK-MEL-5 melanoma, 96.7% (inactive); with UACC-62 melanoma, 84.9% (inactive). Further, the growth is 59.6% (inactive) in the experiment with LOX IMVI melanoma and 32.6% (inactive) with SK-MEL-28 melanoma.
